Screens from PubChem.
A selection: hits, their analogues and other compounds. The true share with any hit is near 21%.
NS1 inh: influenza NS1 inhibition | Potency, µM (top dose mostly 46.1 µM), for the others: at the highest dose activity, positive = more growth | 0.4% of 270,000 active | AID 2326; calls by dose curve; further: potency means the concentration at half of the fitted maximal effect; actives are rising curves; nearly all actives have a fitted effect of over 50% in size
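Read-out: OD600 growth recovery of NS1-expressing budding yeast. Cells grown overnight at 30C in -URA glucose medium, washed, resuspended and diluted 1:100 in 2% galactose assay medium, pH 6.0. Same strain lacking NS1 served as positive control.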
Pf growth 96h: P. falciparum growth inhibition at 96 hours | P. falciparum luciferase reporter growth, 96 h | AID 504834 | Potency, µM (highest dose often 28.7 µM), inactives show top-dose activity change, negative = inhibition, most hits filed as inhibitors | 6.9% of 320,000 active; further: potency means the concentration at half of the fitted maximal effect; on the % scale 0 is the no-effect control and ±100 the full control effect
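P. falciparum expressing integrated firefly luciferase grown in erythrocytes (2% hematocrit, 0.05% parasitemia final) with compounds for 96 hours at 37 C, 5% CO2. Growth inhibition read as loss of luminescence after adding luciferase detection reagent.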
Shiga inhibitor: blocks Shiga toxin action in Vero cells | Vero cells, Shiga toxin protein synthesis inhibition reporter | inhibition, % at 38.7 µM | 9.2% of 290,000 active | AID 2315; in the data active means inhibition mostly above about 28%, no sharp cut-off; inactive means mostly below about 43%; further: 0% is about no effect
Pf growth 48h: inhibits P. falciparum growth in the first generation, 48 h; 5.9% of 310,000 active; AID 504832; P. falciparum luciferase growth in erythrocytes, 48 h; Potency, µM (top dose mostly 28.7 µM), for inactives: at the highest dose activity change, negative = inhibition, hits mostly inhibitors; further: potency means the concentration at half of the fitted maximal effect; on the % scale 0 is the no-effect control and ±100 the full control effect
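A one-generation exposure of luciferase-tagged malaria parasites in RPMI 1640/Albumax erythrocyte culture, 37 C and 5% CO2. Inhibition is inferred from decreased luminescence after adding detection reagent.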
CHX counter: counter-screen for Shiga toxin inhibitors: cycloheximide protein synthesis inhibition | cell reporter, cycloheximide protein synthesis inhibition counterscreen | max response, % | 12% of 300,000 active; in the data active means max response mostly above about 13%, no sharp cut-off; inactive means mostly below about 14%; further: read at 38.3 µM for the half of the compounds with a filed dose; 0% is about no effect
Giardia FBPA inh: blocks Giardia fructose-bisphosphate aldolase activity | Potency, µM (doses to about 59.6 µM), for inactives: at the top dose activity, negative = inhibition, most hits filed as inhibitors | 0.71% of 290,000 active | purified Giardia FBPA | AID 2451; further: potency means the concentration at half of the fitted maximal effect; on the % scale 0 is the no-effect control and ±100 the full control effect; nearly all actives have a fitted effect of over 55% in size
Target sequence (A8B2U2 whole entry, looked up): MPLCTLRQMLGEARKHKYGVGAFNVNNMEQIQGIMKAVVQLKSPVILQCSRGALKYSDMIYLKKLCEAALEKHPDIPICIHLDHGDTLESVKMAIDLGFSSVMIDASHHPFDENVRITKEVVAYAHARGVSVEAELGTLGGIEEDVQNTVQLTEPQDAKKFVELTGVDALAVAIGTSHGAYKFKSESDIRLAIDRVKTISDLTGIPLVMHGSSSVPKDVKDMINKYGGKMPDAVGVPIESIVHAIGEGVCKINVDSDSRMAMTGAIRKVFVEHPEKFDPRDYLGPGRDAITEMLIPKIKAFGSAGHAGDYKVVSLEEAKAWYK
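40 nM FBPA preincubated 10 min at RT with compound (up to 57.5 uM final), then substrate plus GAPDH/TPI/NAD/arsenate coupling and diaphorase/resazurin added. Fluorescence read after 20 min at RT, 525/598 nm.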
Starred values were filed as active, the others as inactive; u = inconclusive; x = not tested or not shown; ! = not active in a repeat; [ ] = another dose, or the depositor's remark. Unless noted, the call rests on the fitted dose curve; in most records, active means well fitted curve in the direction sought with a large enough effect; inconclusive means small, poorly fitted or top-dose-only effect, or another doubt; inactive means no such curve, though single readings can be large; an effect the other way counts as inactive or inconclusive.

SMILES | NS1 inh | Pf growth 96h | Shiga inhibitor | Pf growth 48h | CHX counter | Giardia FBPA inh
COc1ccc(NC(=O)Cc2c(Sc3ccccc3)c3ccccc3n2C)cc1 | 19% | u | -8 | u | -1 | 0%
CNC(=O)c1ccc(NC(=O)/C=C/c2cccc(F)c2)cc1 | x | 27% | 64 | 38% | 27* | 0%
COc1ccc(Cn2nnnc2C(c2cc3ccc(OC)cc3[nH]c2=O)N2CCC(C)CC2)cc1 (configuration not stated) | 6% | 9.3µM* | 18 | x | 11 | u
CC(C)CC(=O)Nc1cccc(NC(=O)CC(C)C)n1 | -7% | 41% | -12 | 15% | -4 | 4%
CS(=O)(=O)N(CC(=O)Nc1cccc([N+](=O)[O-])c1)c1cccc(F)c1 | 2% | 21% | 14 | 0% | -8 | 1%
COc1ccc(/C=C(/NC(=O)c2ccccc2)C(=O)N/N=C/c2sccc2C)cc1 | 3% | 33% | 15 | -7% | -4 | 4%
Cc1ccc(Nc2cc(C)nn2-c2nc(C)cc(C)n2)cc1 | -154% | x | -17 | 3.7µM* | 7 | 11%
CCOC(=O)c1c(C)n(C)c2ccc(O)cc12 | x | u | x | -13% | x | x
Cc1ccc(C(=O)Cc2nc3ccccc3[nH]2)cc1 | -51% | u | 65* | 0.37µM* | 36* | -25%
CN1C(=O)CC(c2cn(Cc3ccccc3)c3ccccc23)C1=O (configuration not stated) | 8% | 2.6µM* | 14 | u | -4 | -27%
CCOC(=O)N/N=C(C)/C=C/c1ccco1 | 6% | u | 31 | -15% | 21* | -11%
O=S(=O)(Nc1cccc(-c2ccc(N3CCCCCC3)nn2)c1)c1ccccc1Cl | 12% | u | 58* | 26% | 34* | x
Cc1sc2nc(-c3ccccc3)oc(=O)c2c1C | x | u | 113* | 40% | 66* | 10%
CCOc1ccccc1CN1CCCC(CNC(=O)Cc2ccc(OC)cc2)C1 (configuration not stated) | -7% | u | x | u | 4 | -2%
C/C(=N\NC(=O)c1ccccn1)c1ccc(Cl)cc1 | -31% | 9% | 53* | -7% | 33* | -20%
Cc1ccccc1-c1cc2nc(-c3ccc([N+](=O)[O-])cc3)cc(=O)n2[nH]1 | 5% | 47% | -5 | 7% | 1 | 1%
CCOC(=O)c1c(C)[nH]c(C(=O)C(Cc2ccccc2)N(C)C)c1C (configuration not stated) | 13% | x | 34 | u | 20* | 8%
CCOc1ccc(C(=O)Nc2ccccc2N2CCCC2)cc1 | -11% | u | 72 | u | 29* | -5%
COC(=O)C1=C(C)NC(C)=C(C(=O)OC)C1C(=O)OCc1nnc(-c2ccccc2)o1 | x | u | x | 9% | x | x
CC(=O)Nc1ccc(NC(=O)Cc2ccc(-c3ccccc3)cc2)cc1 | 15% | -18% | 13 | 6% | 13 | 6%
CC1Cc2ccccc2N1S(=O)(=O)c1cccc(C(=O)N2Cc3ccccc3CC2C(N)=O)c1 (configuration not stated) | x | 13µM* | x | u | x | x
Cc1cccc2sc(NC(=O)c3cc(S(=O)(=O)N(C)C)ccc3N3CCCC3)nc12 | 3% | u | -8 | u | 1 | -2%
Cc1ccc(C(c2nnnn2C2CCCCC2)N2CCc3ccccc32)cc1 (configuration not stated) | -3% | u | -9 | 12µM* | -4 | -3%
Nc1ccc2cc3ccc(N)cc3nc2c1 | x | 2.4µM* | x | 3.8µM* | x | x
Cc1ccc(S(=O)(=O)N2CCN(C(=O)CC(C)n3nc(C)c(Cl)c3C)CC2)cc1 (configuration not stated) | -13% | 30% | -4 | -11% | -1 | 2%
SMILES | NS1 inh | Pf growth 96h | Shiga inhibitor | Pf growth 48h | CHX counter | Giardia FBPA inh
CCCNS(=O)(=O)c1ccc(CCC(=O)NCCc2ccc(OC)c(OC)c2)cc1 | 6% | -9% | -13 | -6% | -2 | 1%
O=C(COC(=O)c1ccc(S(=O)(=O)NCc2ccco2)cc1)Nc1ccccc1OC(F)F | -1% | 12% | 74* | 18% | 67* | -4%
CCCCCCOc1ccc(N2C(=O)CC(N3CCN(CCN=CC4C(=O)CC(C)(C)CC4=O)CC3)C2=O)cc1 (configuration not stated) | x | -3% | -10 | -5% | -6 | 0%
C=CCNC(=S)NC1CC(C)(C)NC(C)(C)C1 | 15% | 10µM* | -7 | 10% | -3 | -1%
Cc1cc(C)n(C(=O)c2ccc(C)c(Br)c2)n1 | 1% | 32% | 14 | 1% | -1 | 5%
CCCNC(=O)COc1coc(CN2CCN(c3cccc(Cl)c3)CC2)cc1=O | -10% | 10µM* | -5 | -16% | -4 | x
O=c1[nH]c(C2CCN(S(=O)(=O)c3ccccc3F)CC2)nc2c1nnn2Cc1ccc(F)cc1 | 18% | 5% | 5 | -16% | -5 | -12%
O=C(CCN1CCN2CCCC2C1)N1c2ccccc2Sc2ccc(Cl)cc21 (configuration not stated) | 2% | 11µM*! | -11 | u | -2 | -9%
COc1ccc(OCC2CC3C(CCC(C)C3c3ccc(Br)cc3)C(=O)O2)cc1 (configuration not stated) | x | x | x | x | x | 0%[12.9 µM]
CCOc1ccc(NC(=O)NCCCCc2ccccc2)cc1 | 4% | 4% | 13 | 4% | 0 | -4%
CC(=O)N1c2ccc(S(=O)(=O)N3CCC(C(=O)Nc4ncccc4C)CC3)cc2CC1C (configuration not stated) | -4% | u | -2 | 4% | -4 | x
FC(F)(F)c1ccccc1-c1nc(NC2CCNCC2)c2ccccc2n1 | x | x | x | x | x | 2%
Cc1ccn2c(=O)nc(SCC(=O)NC3CCCC3)nc2c1 | x | 4% | x | -30% | x | x
O=C(COC(=O)c1cnccn1)N=c1sccn1Cc1ccccc1Cl | x | 0% | x | 7% | x | x
CCOC(=O)N1CCN(C(=O)CSc2nc3c([nH]c4ccccc43)c(=O)n2CCOC)CC1 | -3% | 12µM* | -5 | u | -1 | x
Cc1ccc(OCCn2cnc(Cl)c2Cl)cc1 | -12% | u | 35 | -20% | 2 | -4%
CC1CCc2c(sc3[nH]c(=S)n(C)c(=O)c23)C1 (configuration not stated) | -1% | 30% | -5 | u | 8 | 20%
CN(C)/[N+]([O-])=N/Oc1cc(O/[N+]([O-])=N/N2CCCC2CO)c([N+](=O)[O-])cc1[N+](=O)[O-] (configuration not stated) | x | x | -6 | x | -3 | -10%
CN(Cc1ccsc1)C(=O)Cn1cc(Br)ccc1=O | -11% | 83% | 78* | 102% | 29* | 5%
CCCOc1ccccc1C1NC(=O)NC(C)=C1C(=O)OCc1ccccc1 (configuration not stated) | 3% | -4% | 2 | 13µM* | -2 | -10%
Cc1ccc(O)c(NC(=O)CCCC(=O)O)c1 | -2% | x | 15 | 9% | -3 | -1%
O=C(NC1CC1)C1CCN(S(=O)(=O)c2cc(Cl)ccc2Cl)CC1 | 1% | 0.083µM* | -20 | -4% | 1 | u
CCCCc1nnc(NC(=O)Cc2ccc(S(=O)(=O)N3CCOCC3)s2)s1 | x | u | x | 10µM* | x | x
